The values that follow come from PubChem BioAssay (EPA / NIEHS).

The source made the active and inactive calls. The calls were made as follows: active = hit-call score of the fitted dose curve at least 0.9, where 1 is the maximum; inactive = score below 0.9.

Conditions in all cases: mRNA level, 48 h; actives raise or lower the signal
Read-out in assay [1]: Forkhead box O3 (FOXO3), FOXO3 (gene 2309)
The experiment in a line: LTEA_HepaRG_FOXO3: Life Technologies and Expression Analysis (LTEA) Assay for Forkhead box O3 (FOXO3) using HepaRG (AID 2283459). In short, it runs like this: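 Differentiated human HepaRG cells, 48 h post-plating, exposed in duplicate for 48 h in serum-free induction medium; 8-point half-log series from 100 uM in 0.5% DMSO. FOXO3 mRNA by TaqMan qRT-PCR, normalized to ACTB/GAPDH/POLR2A; bidirectional fit versus DMSO.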

Read-out in assay [2]: ABC Transporter (ABCB1), ABCB1 (gene 5243)
The experiment in a line: LTEA_HepaRG_ABCB1: Life Technologies and Expression Analysis (LTEA) Assay for ABC Transporter (ABCB1) using HepaRG (AID 2283460). Put shortly: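 HepaRG cells exposed in duplicate for 48 h in serum-free induction medium to eight half-log concentrations up to 100 uM in 0.5% DMSO. ABCB1 mRNA quantified by qRT-PCR, normalised to ACTB, GAPDH and POLR2A; fitted bidirectionally versus DMSO.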

Read-out in assay [3]: ABC Transporter (ABCC3), ABCC3 (gene 8714)
The assay can be described thus: LTEA_HepaRG_ABCC3: Life Technologies and Expression Analysis (LTEA) Assay for ABC Transporter (ABCC3) using HepaRG (AID 2283462). In short, it runs like this:
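Transcriptional change of ABCC3 in HepaRG after 48 h treatment, determined by qRT-PCR normalized to endogenous controls. Concentrations spanned eight half-log steps to 100 uM in 0.5% DMSO.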

Read-out in assay [4]: ABC Transporter (ABCB11), ABCB11 (gene 8647)
The experiment in a line: LTEA_HepaRG_ABCB11: Life Technologies and Expression Analysis (LTEA) Assay for ABC Transporter (ABCB11) using HepaRG (AID 2283463). Put shortly:
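Differentiated human HepaRG cells in serum-free induction medium, dosed in duplicate for 48 h. Eight-point half-log series from 100 uM in 0.5% DMSO; ABCB11 mRNA by qRT-PCR, normalized to ACTB, GAPDH, POLR2A, fitted bidirectionally versus DMSO.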

Read-out in assay [5]: ABC Transporter (ABCC2), ABCC2 (gene 1244)
The experiment in a line: LTEA_HepaRG_ABCC2: Life Technologies and Expression Analysis (LTEA) Assay for ABC Transporter (ABCC2) using HepaRG (AID 2283464). In short, it runs like this: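 After plating and 48 h culture, HepaRG medium is replaced with serum-free induction medium and chemicals are added (8 concentrations, max 100 uM, 0.5% DMSO) for 48 h. Total RNA then undergoes qRT-PCR for ABCC2 with housekeeping normalization.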

Read-out in assay [6]: Broad substrate specificity ATP-binding cassette transporter ABCG2 (Homo sapiens) (UniProt Q9UNQ0)
The assay can be described thus: LTEA_HepaRG_ABCG2: Life Technologies and Expression Analysis (LTEA) Assay for ABC Transporter (ABCG2) using HepaRG (AID 2283465). In short, it runs like this: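 Differentiated HepaRG cells were exposed for 48 h in serum-free induction medium to 8 half-log concentrations, top 100 uM, in 0.5% DMSO. ABCG2 mRNA was measured by qRT-PCR, normalized to ACTB, GAPDH and POLR2A, with bidirectional fitting versus DMSO.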

Read-out in assay [7]: ATP-citrate lyase (ACLY), ACLY (gene 47)
The experiment in a line: LTEA_HepaRG_ACLY: Life Technologies and Expression Analysis (LTEA) Assay for ATP-citrate lyase (ACLY) using HepaRG (AID 2283466). Put shortly: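 Differentiated HepaRG cells exposed 48 h in serum-free induction medium to eight half-log concentrations up to 100 uM in 0.5% DMSO, duplicates. Transcript measured by Fluidigm TaqMan qRT-PCR, normalized to ACTB, GAPDH, POLR2A; bidirectional fit versus DMSO.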

Read-out in assay [8]: Alkaline Phosphatase, Placental (ALPP) gene, ALPP (gene 250)
The assay can be described thus: LTEA_HepaRG_ALPP: Life Technologies and Expression Analysis (LTEA) Assay for Alkaline Phosphatase, Placental (ALPP) gene using HepaRG (AID 2283468). In short, it runs like this:
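Using human liver HepaRG cells, chemicals are tested in duplicate over 48 h at half-log concentrations topping at 100 uM; phenobarbital 1 mM serves as induction control. ALPP mRNA change by qRT-PCR, bidirectional fit against vehicle.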

Read-out in assay [9]: Bcl-2 (BAD) gene, BAD (gene 572)
The experiment in a line: LTEA_HepaRG_BAD: Life Technologies and Expression Analysis (LTEA) Assay for Bcl-2 (BAD) gene using HepaRG (AID 2283469). In short, it runs like this: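 Differentiated HepaRG cells were exposed in duplicate in 0.5% DMSO for 48 h to eight-point half-log concentrations up to 100 uM. BAD mRNA was measured by Fluidigm TaqMan qRT-PCR, normalized to ACTB, GAPDH and POLR2A, and fitted bidirectionally against DMSO.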

Read-out in assay [10]: Bcl-2 (BAX) gene, BAX (gene 581)
The experiment in a line: LTEA_HepaRG_BAX: Life Technologies and Expression Analysis (LTEA) Assay for Bcl-2 (BAX) gene using HepaRG (AID 2283470). In short, it runs like this: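 Differentiated human HepaRG cells, plated 48 h then switched to serum-free induction medium, were exposed 48 h to 8 half-log concentrations up to 100 uM in 0.5% DMSO; BAX mRNA measured by qRT-PCR, normalized to ACTB, GAPDH, POLR2A.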

Read-out in assay [11]: adenosine kinase (ADK) gene, ADK (gene 132)
The assay can be described thus: LTEA_HepaRG_ADK: Life Technologies and Expression Analysis (LTEA) Assay for adenosine kinase (ADK) gene using HepaRG (AID 2283471). Put shortly: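 Read-out is ADK transcript level measured by qRT-PCR and normalised to three housekeeping genes. Cells are human HepaRG, dosed for 48 h at up to 100 uM in 0.5% DMSO. Gain or loss of signal is fitted against DMSO controls.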

Read-out in assay [12]: Alpha-fetoprotein (AFP) gene, AFP (gene 174)
The experiment in a line: LTEA_HepaRG_AFP: Life Technologies and Expression Analysis (LTEA) Assay for Alpha-fetoprotein (AFP) gene using HepaRG (AID 2283472). In short, it runs like this: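 Human HepaRG cells plated 48 h, then switched to serum-free induction medium and exposed in duplicate for 48 h to 8-point half-log series from 100 uM in 0.5% DMSO. AFP mRNA by qRT-PCR, normalized to ACTB, GAPDH, POLR2A; bidirectional fit versus DMSO.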

Read-out in assay [13]: BCL2L11 (gene 10018)
The assay can be described thus: LTEA_HepaRG_BCL2L11: Life Technologies and Expression Analysis (LTEA) Assay for Bcl-2 (BCL2L11) gene using HepaRG (AID 2283473). In short, it runs like this: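 Human hepatic HepaRG cultures are treated 48 h with test chemicals (maximum 100 uM, 0.5% DMSO vehicle). Expression of BCL2L11 is measured by qRT-PCR against ACTB, GAPDH and POLR2A, with activity in either direction scored relative to vehicle.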

Read-out in assay [14]: Apolipoprotein A-V (APOA5) gene, APOA5 (gene 116519)
The assay can be described thus: LTEA_HepaRG_APOA5: Life Technologies and Expression Analysis (LTEA) Assay for Apolipoprotein A-V (APOA5) gene using HepaRG (AID 2283474). Put shortly: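 Concentration-response of APOA5 expression in HepaRG: eight half-log doses to 100 uM, 48 h, qRT-PCR normalized to ACTB/GAPDH/POLR2A, bidirectional fitting with 0.5% DMSO as baseline.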

Read-out in assay [15]: Apoptosis regulator Bcl-2 (Homo sapiens) (UniProt P10415)
The experiment in a line: LTEA_HepaRG_BCL2: Life Technologies and Expression Analysis (LTEA) Assay for Bcl-2 gene using HepaRG (AID 2283475). In short, it runs like this: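 Differentiated HepaRG cells in serum-free induction medium were exposed for 48 h to eight half-log concentrations up to 100 uM in 0.5% DMSO, in duplicate. BCL2 mRNA was quantified by TaqMan qRT-PCR normalised to ACTB, GAPDH and POLR2A, with bidirectional fitting versus DMSO.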

Read-out in assay [16]: Bcl-2 (BID) gene, BID (gene 637)
The assay can be described thus: LTEA_HepaRG_BID: Life Technologies and Expression Analysis (LTEA) Assay for Bcl-2 (BID) gene using HepaRG (AID 2283476). Put shortly:
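Differentiated HepaRG cells in serum-free induction medium were exposed in duplicate for 48 h to eight half-log concentrations up to 100 uM in 0.5% DMSO. BID mRNA was quantified by qRT-PCR, normalized to ACTB, GAPDH and POLR2A.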

Read-out in assay [17]: Caspase-3 (Homo sapiens) (UniProt P42574)
The experiment in a line: LTEA_HepaRG_CASP3: Life Technologies and Expression Analysis (LTEA) Assay for cysteine-aspartic acid protease (CASP3) using HepaRG (AID 2283477). In short, it runs like this:
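Transcript-level assay: CASP3 mRNA in human HepaRG after 48 h treatment, eight half-log concentrations from 100 uM in 0.5% DMSO, quantified by qRT-PCR.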

Read-out in assay [18]: Cytochrome P450 (CYP24A1), CYP24A1 (gene 1591)
The experiment in a line: LTEA_HepaRG_CYP24A1: Life Technologies and Expression Analysis (LTEA) Assay for Cytochrome P450 (CYP24A1) using HepaRG (AID 2283478). Put shortly: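 Gene expression of CYP24A1 by TaqMan qRT-PCR in HepaRG after 48 h treatment, highest concentration 100 uM; activity fitted in both directions relative to DMSO vehicle.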

Read-out in assay [19]: growth arrest and DNA damage 45 (GADD45B), GADD45B (gene 4616)
The assay can be described thus: LTEA_HepaRG_GADD45B: Life Technologies and Expression Analysis (LTEA) Assay for growth arrest and DNA damage 45 (GADD45B) using HepaRG (AID 2283461). Put shortly:
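Human HepaRG monolayers receive chemicals for 48 h at eight half-log concentrations, highest 100 uM, in 0.5% DMSO. Expression is measured by TaqMan qRT-PCR and normalized to ACTB, GAPDH and POLR2A.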

What is called AC50 is the concentration giving half of the maximal activity seen.

Sequence of Apoptosis regulator Bcl-2 (Homo sapiens) (P10415 whole entry, looked up): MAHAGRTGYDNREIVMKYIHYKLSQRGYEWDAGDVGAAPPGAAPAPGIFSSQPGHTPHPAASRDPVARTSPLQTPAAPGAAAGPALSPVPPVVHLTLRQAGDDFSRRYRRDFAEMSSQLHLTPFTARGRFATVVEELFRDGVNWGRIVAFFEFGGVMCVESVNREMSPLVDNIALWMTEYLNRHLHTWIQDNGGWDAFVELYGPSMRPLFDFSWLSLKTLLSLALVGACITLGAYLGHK
Sequence of Caspase-3 (Homo sapiens) (P42574 whole entry, looked up): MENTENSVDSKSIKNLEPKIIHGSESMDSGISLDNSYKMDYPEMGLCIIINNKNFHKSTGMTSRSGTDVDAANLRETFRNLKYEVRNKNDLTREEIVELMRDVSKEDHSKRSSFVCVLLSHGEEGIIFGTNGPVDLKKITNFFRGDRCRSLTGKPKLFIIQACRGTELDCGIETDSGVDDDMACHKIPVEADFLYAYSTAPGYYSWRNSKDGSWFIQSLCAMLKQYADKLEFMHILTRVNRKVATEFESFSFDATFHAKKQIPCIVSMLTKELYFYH
Sequence of Broad substrate specificity ATP-binding cassette transporter ABCG2 (Homo sapiens) (Q9UNQ0 whole entry, looked up): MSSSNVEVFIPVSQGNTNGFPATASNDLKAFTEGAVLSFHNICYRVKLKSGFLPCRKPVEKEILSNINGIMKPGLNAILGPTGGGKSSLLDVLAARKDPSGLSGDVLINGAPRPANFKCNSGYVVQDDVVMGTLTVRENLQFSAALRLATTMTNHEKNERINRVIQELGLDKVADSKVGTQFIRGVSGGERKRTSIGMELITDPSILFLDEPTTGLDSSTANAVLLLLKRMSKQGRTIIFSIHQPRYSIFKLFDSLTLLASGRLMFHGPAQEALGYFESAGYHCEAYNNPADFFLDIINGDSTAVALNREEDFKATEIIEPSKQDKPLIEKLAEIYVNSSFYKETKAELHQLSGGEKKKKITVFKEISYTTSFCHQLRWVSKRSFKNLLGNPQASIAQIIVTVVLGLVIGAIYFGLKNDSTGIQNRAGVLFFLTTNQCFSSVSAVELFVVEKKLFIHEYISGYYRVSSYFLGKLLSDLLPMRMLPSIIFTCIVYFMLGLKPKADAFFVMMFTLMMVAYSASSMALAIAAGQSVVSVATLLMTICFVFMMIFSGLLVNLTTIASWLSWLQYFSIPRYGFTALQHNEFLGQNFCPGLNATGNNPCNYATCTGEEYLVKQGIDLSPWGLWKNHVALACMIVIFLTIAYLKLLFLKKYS

Take `CCCCN(CCCC)N=O`: the compound was classed as inactive in assay [1], in assay [2], in assay [3], in assay [4], in assay [5] and in [6]. In addition, the compound was classed as inactive in assay [7], in [8], in assay [9], in [10], in assay [11] and in assay [12]. For the same compound, the compound was classed as inactive in assay [13], in [14], in [15], in [16], in assay [17] and in assay [18].

For `Nc1ccc2ccccc2c1`, the call in assay [1], in assay [2], in assay [3], in assay [4], in [5] and in assay [6] was inactive. In addition, the compound was called inactive in [7], in [8], in [9], in assay [10], in assay [11] and in assay [12]. Further, the compound was called inactive in assay [13], in assay [14], in assay [15], in [16], in assay [17] and in [18].

Take `CCNc1nc(Cl)nc(NC(C)(C)C)n1`: the call in assay [1], in [3], in assay [4], in assay [6], in assay [7] and in assay [9] was inactive. In addition, the outcome in assay [10], in assay [11], in assay [12], in [13], in [14] and in assay [15] was inactive. Also, the compound was called inactive in assay [16], in assay [17] and in [18]. Further, the half-maximal activity concentration (AC50) in [2] is 7.02 µM (active); in [5], 4.01 µM (active); in [8] it was 9.92 µM (active).

As to `O=[N+]([O-])c1ccc(Cl)c(Cl)c1`, the call in [1], in assay [2], in assay [3], in assay [4], in assay [5] and in assay [6] was inactive. Further, the call in assay [7], in [8], in assay [9], in assay [10], in [11] and in [12] was inactive. Further, the call in [13], in [14], in [15], in assay [16], in assay [17] and in assay [18] was inactive.

On to `Cc1ccc(O)cc1C`, for which the result in assay [1], in assay [19], in [3], in assay [5], in assay [6] and in assay [7] was inactive. Also, the result in [8], in assay [9], in [10], in [11], in [12] and in assay [13] was inactive. The result in assay [14], in assay [15], in assay [16] and in assay [17] was inactive.

Take `CCOS(=O)(=O)OCC`: the call in assay [1], in [2], in assay [3], in [4], in [5] and in [6] was inactive. The compound was called inactive in assay [7], in assay [8], in assay [9], in [10], in assay [11] and in [12]. For the same compound, the compound was called inactive in assay [13], in [14], in [15], in [16], in [17] and in assay [18].
